Screens as filed in PubChem.
E-sel TNF inh – TNF alpha driven E-selectin expression inhibition. HUVEC TNFa-induced E-selectin immunofluorescence, high content. inhibition, % at 2 µM. actives 0.71% (n = 120,000);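 active = inhibition above the batch mean plus 3 SD, and confirmed as a hit on visual image review, cut at about 43% in these data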;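 also: 0% = TNF-stimulated DMSO wells and 100% = unstimulated control wells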
F-actin modifier – alters cytoskeleton assembly in HUVEC cells; HUVEC TNFa F-actin phalloidin imaging, high content; inhibition, % at 2 µM; actives 0.18% (n = 91,000);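 active = inhibition above the batch mean plus 3 SD and confirmed as a hit by visual image inspection, cut at about 30% in these data, passing the limit was not always enough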
TNFa cytotox – toxic to HUVEC cells under TNF alpha stimulation. cell count reduction, % at 2 µM. actives 0.17% (n = 93,000). HUVEC TNFalpha-stimulated, Hoechst cell count, imaging;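 active = cell count reduction exceeding the screen mean by over 5 SD, scaled to untreated wells per plate, cut at about 78% in these data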;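 also: cells counted after 24 h of TNF alpha exposure following the 1 h pretreatment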
VCAM1 TNFa inh – reduces TNF alpha induced VCAM1 expression in HUVEC. HUVEC TNFa-induced VCAM-1 immunofluorescence, high-content imaging. inhibition, % at 2 µM. actives 0.48% (n = 95,000). AID 802;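 active = inhibition above the batch mean plus 3 SD, with images confirmed as a hit by eye, cut at about 37% in these data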;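 also: 0% = TNF-stimulated DMSO wells and 100% = unstimulated control wells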
* = called active by the depositor; . = no result shown. In the library only some 1% were active in any assay of this set; here they are far more common.

SMILES | E-sel TNF inh | F-actin modifier | TNFa cytotox | VCAM1 TNFa inh
CCN(CC)CCNC(=O)c1[nH]c2ccc(OCc3ccccc3)cc2c1C | -36 | . | . | .
CC(=O)N[C@@H](Cc1c[nH]c2ccccc12)C(=O)OCC(=O)Nc1ccc(Cl)c(S(=O)(=O)N(C)C)c1 | 62* | . | . | .
NC(=S)N/N=C\c1ccc(-c2cccc(Cl)c2Cl)o1 | 1 | -64 | 49 | 80*
CCOC(=O)c1[nH]c2ccccc2c1NC(=O)c1ccc(S(=O)(=O)N2CCCCC2)cc1 | -16 | . | . | .
O=C(NNC(=O)c1ccc([N+](=O)[O-])o1)c1ccccc1 | -22 | 13 | -26 | 12
CCOC(=O)c1cc(=O)n(Cc2ccccc2C)c2ccccc12 | -5 | 33* | -46 | 86*
COc1ccc(C)cc1-n1nnnc1SCC(=O)Nc1cccnc1Cl | 78* | . | . | .
CC(=O)Nc1ccc(OS(=O)(=O)c2ccc(C(C)(C)C)cc2)cc1 | -4 | . | . | .
CCOc1ccc2nc(NC(=O)c3ccc(OCC4CCCO4)cc3)sc2c1 (stereo not drawn) | -5 | . | . | .
CC(C)(C)OC(=O)N[C@@H](Cc1ccccc1)c1nnc(S(=O)(=O)Cc2ccccc2)o1 | 18 | 28 | -14 | 8
COCCCn1c(SCC(=O)NNC(=O)c2cccc(O)c2)nnc1-c1ccncc1 | -8 | . | . | .
Cc1ccc(S(=O)(=O)c2ccccc2)cc1S | 8 | . | . | .
Cc1ccc(Cc2cnc(NC(=O)/C(C#N)=C/c3ccc(-c4ccccc4[N+](=O)[O-])o3)s2)cc1 | 51* | -9 | -11 | 12
COc1ccc(N2C(=O)CCC2(C#N)c2ccc(Br)cc2)cc1 (stereo not drawn) | 100* | -12 | -9 | 9
O=C(CCCOc1ccc(Cl)cc1Cl)N/N=C\C1CCCCC1 | -4 | 12 | -3 | 2
COc1cccc(C(=O)NNC2OC(CO)C(O)C2O)c1 (stereo not drawn) | -2 | . | . | .
Cc1cc(C)cc(NC(=O)c2ccc([N+](=O)[O-])o2)c1 | 76* | . | . | .
CCOC(=O)Cc1csc(SCC(=O)/C(C#N)=C(\C)N)n1 | 14 | 22 | 79* | 59*
CCCSC(=O)N(CC)CC(=O)Nc1c(CC)cccc1CC | 3 | 16 | 0 | 18
COc1cc(C(=O)OCCNC(=O)c2ccncc2)cc(OC)c1OC | 62* | . | . | .
O=C(O)COc1ccc(=O)n(-c2ccccc2)n1 | -11 | -3 | -18 | -1
COC(=O)c1sccc1NC(=O)c1ccc(Br)s1 | -2 | -5 | 0 | 53*
Cn1nc(/C=C/c2ccccc2)ccc1=O | -24 | . | . | .
O=C(CCCCCN1C(=O)c2ccccc2C1=O)Nc1ccccc1 | -1 | -2 | -24 | 9
COc1cc(CCN2C(=O)c3cccc4cccc(c34)C2=O)c(S(=O)(=O)NCCCO)cc1OC | . | -34 | -2 | 11
SMILES | E-sel TNF inh | F-actin modifier | TNFa cytotox | VCAM1 TNFa inh
CC(Sc1nnc(NC2CCCCC2)s1)C(=O)Nc1ccc2c(c1)C(=O)c1ccccc1C2=O (stereo not drawn) | 3 | . | . | .
O=C1C=C(c2ccccc2)C(O)(c2ccccc2)C1 (stereo not drawn) | 61* | 2 | -24 | -1
COc1ccc(S(=O)(=O)Nc2nc3n(n2)C(c2ccc(Cl)cc2)CC(=O)N3)cc1 (stereo not drawn) | -2 | . | 2 | 39*
COc1ccc(CNC(=O)COC(=O)c2ccccn2)cc1 | -15 | . | . | .
C/C(Cl)=C/Cn1c(NCCCn2ccnc2)nc2c1c(=O)[nH]c(=O)n2C | -13 | -20 | -2 | 5
O=c1c2cccnc2[nH]c(=S)n1CCCN1CCN(c2ccc(F)cc2)CC1 | 100* | -26 | -14 | -13
CCS(=O)(=O)c1ccc2oc(Nc3cc(C)cc(C)c3)nc2c1 | -12 | -11 | 3 | 4
O=C(c1cccs1)N1CCN=C1SCc1ccccc1 | 44* | -16 | -2 | 6
Cc1cc(C)c(C#N)c(=N)o1 | 62* | 19 | 10 | -3
CCC(=O)NCc1nc2ccccc2n1Cc1ccccc1F | 65* | -39 | -4 | -3
N#Cc1c2n(c3c(=O)n(CC(=O)c4ccc([N+](=O)[O-])cc4)cnc13)CCCCC2 | -25 | . | . | .
C=C1C(=O)C=C2CN(C(=O)c3ccccc3)[C@@](Cc3ccc(F)cc3)(C(=O)OC)[C@@H]12 | 100* | . | . | .
Cc1ccc(C)n1NC(=O)c1cccs1 | 100* | -47 | 41 | 22
O=C(N/C(=C/c1ccco1)C(=O)N1CCCCC1)c1cccs1 | -4 | -24 | -10 | 3
OC1(c2cccc(C(F)(F)F)c2)CCN(c2ncnc3c2[nH]c2ccc(F)cc23)CC1 | . | 7 | -11 | 54*
CCn1cc(C(=O)OCC(=O)Nc2ccc(C(C)C)cc2)c(=O)c2ccc(C)nc21 | -55 | . | . | .
O=C(Cn1cnc([N+](=O)[O-])n1)N/N=C/c1cc(Cl)ccc1O | 34 | . | . | .
O=C(NCCO)C(c1ccccc1)c1ccccc1 | . | -26 | 90* | 91*
COc1ccccc1Cc1nc(-c2ccncc2)no1 | 77* | . | . | .
